From PubChem BioAssay AID1159580 (chemical genetic matrix, 2015)
Out of some 5,500 compounds screened, about 2,000 (36%) were called active. Inconclusive results (about 18%) are left out. Cut-off read from the data, not from the text of the source: active = normalized growth mostly below about 0.91 (no sharp cut-off); inconclusive = no clear call, values can overlap the other calls; inactive = mostly above about 0.92. Some of the results follow.

Assay: chemical genetic growth profiling, strain panel (AID 1159580);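 note: tested at 20 µM; growth read once vehicle control cultures reached saturation at 30 °C; 1 = growth at the plate median or of vehicle wells; lower values mean less growth of the strain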
Conditions: growth OD

Measured: normalized growth

NS(=O)(=O)c1cc2c(cc1Cl)NC(C(Cl)Cl)NS2(=O)=O (stereo not drawn)
inactive: S. cerevisiae deletion strains, locus YKL009W, strain mrt4, active compounds read low 1.02 | S. cerevisiae deletion strains, locus YKL068W, active compounds read low 1 | S. cerevisiae deletion strains, locus YKL085W, strain MDH1 (second series), active compounds read low 1.01 | S. cerevisiae deletion strains, locus YKL085W, strain MDH1, active compounds read low 1.01 | S. cerevisiae deletion strains, locus YKL160W, strain elf1, active compounds read low 1 | S. cerevisiae deletion strains, locus YKL190W, strain CNB1, active compounds read low 1.02 | S. cerevisiae deletion strains, locus YKR001C, strain vps1, active compounds read low 1.03 | S. cerevisiae deletion strains, locus YKR026C, strain gcn3, active compounds read low 0.99 | S. cerevisiae deletion strains, locus YKR091W, strain srl3, active compounds read low 0.97 | S. cerevisiae deletion strains, locus YLL001W, strain dnm1, active compounds read low 1.01 | S. cerevisiae deletion strains, locus YLL026W, active compounds read low 0.991 | S. cerevisiae deletion strains, locus YLL041C, strain sdh2, active compounds read low 0.988 | S. cerevisiae deletion strains, locus YLR027C, strain aat2, active compounds read low 0.985 | S. cerevisiae deletion strains, locus YLR039C, strain RIC1, active compounds read low 1.06 | S. cerevisiae deletion strains, locus YLR058C, strain SHM2, active compounds read low 1.02 | S. cerevisiae deletion strains, locus YLR102C, strain apc9, active compounds read low 1.01 | S. cerevisiae deletion strains, locus YLR113W, strain HOG1, active compounds read low 0.996 | S. cerevisiae deletion strains, locus YLR221C, strain rsa3, active compounds read low 0.949 | S. cerevisiae deletion strains, locus YLR258W, strain gsy2, active compounds read low 0.977 | S. cerevisiae deletion strains, locus YLR262C, strain YPT6 (second series), active compounds read low 0.999 | S. cerevisiae deletion strains, locus YLR262C, strain YPT6, active compounds read low 1.05 | S. cerevisiae deletion strains, locus YLR268W, strain sec22, active compounds read low 1.04 | S. cerevisiae deletion strains, locus YLR320W, strain mms22, active compounds read low 0.972 | S. cerevisiae deletion strains, locus YLR330W, strain CHS5, active compounds read low 1 | S. cerevisiae deletion strains, locus YLR342W, strain FKS1 (second series), active compounds read low 1.02 | S. cerevisiae deletion strains, locus YLR342W, strain FKS1, active compounds read low 0.993 | S. cerevisiae deletion strains, locus YLR357W, strain rsc2, active compounds read low 0.956 | S. cerevisiae deletion strains, locus YLR370C, strain arc18, active compounds read low 0.985 | S. cerevisiae deletion strains, locus YLR371W, strain rom2, active compounds read low 1.02 | S. cerevisiae deletion strains, locus YLR384C, strain iki3, active compounds read low 0.973 | S. cerevisiae deletion strains, locus YLR418C, strain cdc73, active compounds read low 1.05 | S. cerevisiae deletion strains, locus YML016C, strain PPZ1, active compounds read low 1 | S. cerevisiae deletion strains, locus YML032C, strain rad52, active compounds read low 1.02 | S. cerevisiae deletion strains, locus YML120C, strain ndi1, active compounds read low 0.986 | S. cerevisiae deletion strains, locus YML124C, strain tub3, active compounds read low 1.02 | S. cerevisiae deletion strains, locus YMR058W, strain fet3, active compounds read low 0.982 | S. cerevisiae deletion strains, locus YMR078C, strain ctf18, active compounds read low 1.02 | S. cerevisiae deletion strains, locus YMR125W, strain sto1, active compounds read low 0.966 | S. cerevisiae deletion strains, locus YMR129W, active compounds read low 0.97 | S. cerevisiae deletion strains, locus YMR205C, strain PFK2, active compounds read low 0.994 | S. cerevisiae deletion strains, locus YMR223W, strain ubp8, active compounds read low 1.01 | S. cerevisiae deletion strains, locus YMR231W, strain pep5, active compounds read low 0.971 | S. cerevisiae deletion strains, locus YMR263W, strain SAP30, active compounds read low 1.01 | S. cerevisiae deletion strains, locus YMR307W, strain GAS1, active compounds read low 1 | S. cerevisiae deletion strains, locus YNL067W, strain RPL9B, active compounds read low 1.01 | S. cerevisiae deletion strains, locus YNL071W, strain lat1, active compounds read low 0.981 | S. cerevisiae deletion strains, locus YNL183C, strain NPR1, active compounds read low 0.943 | S. cerevisiae deletion strains, locus YNL209W, strain ssb2, active compounds read low 0.997 | S. cerevisiae deletion strains, locus YNL233W, strain BNI4, active compounds read low 1.01 | S. cerevisiae deletion strains, locus YNL248C, strain rpa49, active compounds read low 0.935 | S. cerevisiae deletion strains, locus YNL250W, strain rad50, active compounds read low 1.02 | S. cerevisiae deletion strains, locus YNL271C, strain bni1, active compounds read low 1.01 | S. cerevisiae deletion strains, locus YNL298W, strain CLA4, active compounds read low 1.01 | S. cerevisiae deletion strains, locus YNL307C, strain MCK1, active compounds read low 1.03 | S. cerevisiae deletion strains, locus YNL322C, strain KRE1 (second series), active compounds read low 0.968 | S. cerevisiae deletion strains, locus YNR049C, strain mso1, active compounds read low 0.971 | S. cerevisiae deletion strains, locus YNR052C, strain pop2, active compounds read low 1.01 | S. cerevisiae deletion strains, locus YOL006C, strain TOP1, active compounds read low 1.02 | S. cerevisiae deletion strains, locus YOL012C, strain htz1 0.822 | S. cerevisiae deletion strains, locus YOL147C, strain pex11, active compounds read low 1.01 | S. cerevisiae deletion strains, locus YOR001W, strain rrp6, active compounds read low 0.978 | S. cerevisiae deletion strains, locus YOR061W, strain CKA2, active compounds read low 1 | S. cerevisiae deletion strains, locus YOR069W, strain VPS5, active compounds read low 1.01 | S. cerevisiae deletion strains, locus YOR070C, strain gyp1, active compounds read low 0.983 | S. cerevisiae deletion strains, locus YOR080W, strain dia2, active compounds read low 0.984 | S. cerevisiae deletion strains, locus YOR083W, strain WHI5, active compounds read low 0.982 | S. cerevisiae deletion strains, locus YOR106W, strain vam3, active compounds read low 1.01 | S. cerevisiae deletion strains, locus YOR136W, strain idh2, active compounds read low 1.01 | S. cerevisiae deletion strains, locus YOR144C, strain elg1, active compounds read low 1 | S. cerevisiae deletion strains, locus YOR184W, strain ser1, active compounds read low 1.02 | S. cerevisiae deletion strains, locus YOR231W, strain MKK1, active compounds read low 0.98 | S. cerevisiae deletion strains, locus YOR265W, strain rbl2, active compounds read low 0.981 | S. cerevisiae deletion strains, locus YOR270C, strain vph1, active compounds read low 0.967 | S. cerevisiae deletion strains, locus YOR290C, strain snf2, active compounds read low 0.945 | S. cerevisiae deletion strains, locus YOR316C, strain cot1, active compounds read low 1.01 | S. cerevisiae deletion strains, locus YPL051W, strain arl3, active compounds read low 0.991 | S. cerevisiae deletion strains, locus YPL055C, strain LGE1, active compounds read low 1.02 | S. cerevisiae deletion strains, locus YPL078C, strain atp4, active compounds read low 1 | S. cerevisiae deletion strains, locus YPL106C, strain sse1, active compounds read low 0.96 | S. cerevisiae deletion strains, locus YPL240C, strain hsp82, active compounds read low 0.983 | S. cerevisiae deletion strains, locus YPL241C, strain CIN2, active compounds read low 1.01 | S. cerevisiae deletion strains, locus YPL256C, strain CLN2, active compounds read low 0.969 | S. cerevisiae deletion strains, locus YPR119W, strain clb2, active compounds read low 1 | S. cerevisiae deletion strains, locus YPR141C, strain kar3, active compounds read low 1.02 | S. cerevisiae deletion strains, locus YPR163C, strain tif3, active compounds read low 1.02 | S. cerevisiae deletion strains, locus YPR167C, strain met16, active compounds read low 1.01 | S. cerevisiae deletion strains, strain wtn01, active compounds read low 1.03 | S. cerevisiae strains, strain wild type, active compounds read low 1
